Measured values published in PubChem BioAssay (EPA / NIEHS).
Inconclusive results are not listed. Active and inactive are the calls of the source. The calls were made as follows: active = hit-call score of the fitted dose curve at least 0.9, where 1 is the maximum; inconclusive = response in the unintended direction; inactive = score below 0.9.

target: human Peripheral-type Benzodiazepine Receptor (PBR), TSPO (gene 706) (UniProt P30536); assay: NVS_MP_hPBR: NovaScreen (NVS) Membrane Protein Assay for human Peripheral-type Benzodiazepine Receptor (PBR) (AID 2283331)
Experimental: NVS_MP_hPBR is a biochemical, single-readout assay that uses extracted gene-proteins from Human colonic cell membranes in a tissue-based cell-free assay. Measurements were taken 1 hour after chemical dosing in a 48-well plate.NVS_MP_hPBR is one of one assay component(s) measured or calculated from the NVS_MP_hPBR assay. It is designed to make measurements of radioligand binding, a form of binding reporter, as detected with scintillation counting signals by Filter-based radiodetection technology.Data from the assay component NVS_MP_hPBR was analyzed into 1 assay endpoint. This assay endpoint, NVS_MP_hPBR, was analyzed in the positive analysis fitting direction relative to DMSO as the negative control and baseline of activity. Using a type of binding reporter, loss-of-signal activity can be used to understand changes in the binding as they relate to the gene TSPO. Furthermore, this assay endpoint can be referred to as a primary readout, because the performed assay has only produced 1 assay endpoint. To generalize the intended target to other relatable targets, this assay endpoint is annotated to the transporter intended target family, where the subfamily is cholesterol transporter.
Binding assays used specific radioligands (tritiated, iodinated) with non-radioactive competitive displacement ligands in agonist or antagonist protocols (as indicated) and various reference compounds and inhibitors to titrate specific binding to receptors and transporters. Most enzyme assays (CYPs, kinases, phosphatases, proteases, HDACs) used recombinant protein and specific substrates (fluorescence mostly, some colorimetric and radioactive) and inhibitors, followed by a biochemical separation of substrate and product. All assays for the biochemical HTS were initially run in duplicate at a single concentration (10 uM for CYP450 assays and 25 uM for all others). […] Each assay was run with positive and negative controls, and concurrent controls on every plate. The follow-up (secondary) screen tested active chemical-pairs in concentration series, as well as a few additional assays not tested in the primary screen, some selected negative inactives, and several cases re-run in the concentration series for confirmatory purposes.

Chain of human Peripheral-type Benzodiazepine Receptor (PBR), TSPO (gene 706) (P30536 whole entry, looked up): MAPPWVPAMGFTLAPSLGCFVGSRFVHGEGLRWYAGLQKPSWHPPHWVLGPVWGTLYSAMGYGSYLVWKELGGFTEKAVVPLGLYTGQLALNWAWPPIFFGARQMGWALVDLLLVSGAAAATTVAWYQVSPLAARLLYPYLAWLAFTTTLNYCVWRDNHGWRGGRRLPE

SMILES | outcome | AC50
O=C(Nc1ccccc1-c1ccc(Cl)cc1)c1cccnc1Cl | inactive | 
CC1(C)C(C(=O)OC(C#N)c2cccc(Oc3ccccc3)c2)C1(C)C (centres undefined) | inactive | 
COC(=O)c1c(C(F)F)nc(C(F)(F)F)c(C2=NCCS2)c1CC(C)C | inactive | 
CC(C)Oc1cccc(NC(=O)c2ccccc2C(F)(F)F)c1 |  | 0.824 µM (active)
CC(C)=CC1C(C(=O)OCc2coc(Cc3ccccc3)c2)C1(C)C (centres undefined) | inactive | 
CCNP(=S)(OC)O/C(C)=C/C(=O)OC(C)C (centres undefined) |  | 17.5 µM (active)
COCC(C)N(C(=O)CCl)c1c(C)csc1C (centres undefined) |  | 9.66 µM (active)
CCOP(=O)(OCC)Oc1nc(Cl)c(Cl)cc1Cl |  | 4.32 µM (active)
CC(C)NC(=O)N1CC(=O)N(c2cc(Cl)cc(Cl)c2)C1=O |  | 8.8 µM (active)
COCC(=O)N(c1c(C)cccc1C)C(C)C(=O)OC (centres undefined) | inactive | 
Cc1nc(N(C)C)nc(OC(=O)N(C)C)c1C |  | 12.1 µM (active)
CN=C=S | inactive | 
CCCCOCN(C(=O)CCl)c1c(CC)cccc1CC |  | 6.37 µM (active)
COc1ccc(-c2ccccc2)cc1NNC(=O)OC(C)C |  | 0.149 µM (active)
CC(C)(C)C(=O)C(Oc1ccc(Cl)cc1)n1cncn1 (centres undefined) |  | 44 µM (active)
CCCCC(C#N)(Cn1cncn1)c1ccc(Cl)cc1 (centres undefined) | inactive | 
COP(=S)(OC)SCn1nnc2ccccc2c1=O |  | 17.5 µM (active)
Cc1c(COC(=O)[C@@H]2[C@H](/C=C(\Cl)C(F)(F)F)C2(C)C)cccc1-c1ccccc1 | inactive | 
CCN(CC)C(=O)C(C)Oc1cccc2ccccc12 (centres undefined) |  | 1.11 µM (active)
N#Cc1c[nH]cc1-c1cccc2c1OC(F)(F)O2 | inactive | 
CCOP(=S)(OCC)Oc1nc(Cl)n(C(C)C)n1 | inactive | 
COC(=O)N(C(=O)N1CO[C@@]2(C(=O)OC)Cc3cc(Cl)ccc3C2=N1)c1ccc(OC(F)(F)F)cc1 |  | 0.292 µM (active)
Clc1nc(Cl)nc(Nc2ccccc2Cl)n1 |  | 14.9 µM (active)
CCCCC(O)(Cn1cncn1)c1ccc(Cl)cc1Cl (centres undefined) | inactive | 
CC1(C)C(C=C(Cl)Cl)C1C(=O)OC(C#N)c1cccc(Oc2ccccc2)c1 (centres undefined) |  | 14.9 µM (active)
COP(=S)(OC)Oc1ccc([N+](=O)[O-])c(C)c1 |  | 25 µM (active)
OC(c1ccc(Cl)cc1)(c1ccc(Cl)cc1)C(Cl)(Cl)Cl | inactive | 
CCOC(=O)C(C)OC(=O)c1cc(Oc2ccc(C(F)(F)F)cc2Cl)ccc1[N+](=O)[O-] (centres undefined) |  | 8.41 µM (active)
CCN(CC)c1nc(C)cc(OP(=S)(OC)OC)n1 |  | 14 µM (active)
